Measurements as given in PubChem BioAssay (NCI).
Compounds without any hit were thinned out: in the full panel of roughly 83,000, 20% have a hit.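 Note: values are percent growth. 100 is the growth of untreated cells, values between 100 and 0 indicate rising inhibition; between -100 and 0 indicates cell death.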 Activity calls are given as the source filed them. Rule for the calls: active = growth percent below 10; inactive = the rest.

Columns and labels:
Assay in all cases: NCI-60 one-dose screen, 48 h (100 = growth as untreated, 0 = no growth, -100 = all killed)
Conditions in all cases: 10 µM unless noted
RPMI-8226 leukemia = tested on: RPMI-8226 leukemia
OVCAR-8 ovarian = tested on: OVCAR-8 ovarian
OVCAR-5 ovarian = tested on: OVCAR-5 ovarian
OVCAR-4 ovarian = tested on: OVCAR-4 ovarian
SK-OV-3 ovarian = tested on: SK-OV-3 ovarian
IGROV1 ovarian = tested on: IGROV1 ovarian
OVCAR-3 ovarian = tested on: OVCAR-3 ovarian
HS 578T breast = tested on: HS 578T breast
NCI/ADR-RES ovarian = tested on: NCI/ADR-RES ovarian
T-47D breast = tested on: T-47D breast
BT-549 breast = tested on: BT-549 breast
MDA-MB-435 melanoma = tested on: MDA-MB-435 melanoma
SW-620 colon = tested on: SW-620 colon
MCF7 breast = tested on: MCF7 breast
HCT-116 colon = tested on: HCT-116 colon
HCC-2998 colon = tested on: HCC-2998 colon
KM12 colon = tested on: KM12 colon

Measured: growth

CC(C)CSc1nc(Nc2ccccc2)c(C#N)c(-c2ccc(F)cc2)n1
active: OVCAR-4 ovarian -81.3% | IGROV1 ovarian 1.71% | OVCAR-3 ovarian -33.2% | HCT-116 colon 7.9%
inactive: RPMI-8226 leukemia 21.6% | OVCAR-8 ovarian 29.4% | OVCAR-5 ovarian 40.8% | SK-OV-3 ovarian 46.8% | HS 578T breast 14.6% | NCI/ADR-RES ovarian 41.1% | T-47D breast 29.1% | BT-549 breast 28% | MDA-MB-435 melanoma 77.4% | SW-620 colon 55.2% | MCF7 breast 69% | HCC-2998 colon 69.1% | KM12 colon 73.2%

COc1cc(C(C)c2ccc3c(ccn3C)c2)cc(OC)c1OC (centres undefined)
active: OVCAR-3 ovarian -16.4% | MDA-MB-435 melanoma -40.6% | HCT-116 colon 5.43%
inactive: RPMI-8226 leukemia 15.8% | OVCAR-8 ovarian 11.5% | OVCAR-5 ovarian 63.1% | OVCAR-4 ovarian 37.5% | SK-OV-3 ovarian 17.7% | IGROV1 ovarian 18.8% | HS 578T breast 35.1% | NCI/ADR-RES ovarian 13% | T-47D breast 57.3% | BT-549 breast 12.7% | SW-620 colon 28% | MCF7 breast 14.6% | HCC-2998 colon 23.4% | KM12 colon 10.3%

Cc1nc2sc(C(=O)Nc3cccc4ccccc34)c(N)c2cc1C(C)O (centres undefined)
active: OVCAR-3 ovarian 3.11% | NCI/ADR-RES ovarian -1.67% | MDA-MB-435 melanoma -33.7% | HCT-116 colon 8.51%
inactive: RPMI-8226 leukemia 18% | OVCAR-8 ovarian 16.2% | OVCAR-5 ovarian 40.7% | OVCAR-4 ovarian 55.5% | SK-OV-3 ovarian 32.1% | IGROV1 ovarian 31.7% | HS 578T breast 32.3% | T-47D breast 49.4% | BT-549 breast 26.2% | SW-620 colon 30.5% | MCF7 breast 17.8% | HCC-2998 colon 15.7% | KM12 colon 18.2%

C=C(C)[C@@H]1CC[C@]2(C(=O)O)CC[C@]3(C)[C@H](CC[C@@H]4[C@@]5(C)C[C@@H](CC#Cc6ccccc6)C(=O)C(C)(C)[C@@H]5CC[C@]43C)[C@@H]12
inactive: RPMI-8226 leukemia 15.3% | OVCAR-8 ovarian 26.5% | OVCAR-5 ovarian 65.4% | OVCAR-4 ovarian 41.3% | SK-OV-3 ovarian 42.9% | IGROV1 ovarian 61.1% | OVCAR-3 ovarian 17.9% | HS 578T breast 55.4% | NCI/ADR-RES ovarian 42.1% | T-47D breast 22.5% | BT-549 breast 40.7% | MDA-MB-435 melanoma 66.8% | SW-620 colon 27.3% | MCF7 breast 15.5% | HCC-2998 colon 29% | KM12 colon 27.9%
active: HCT-116 colon 9.07%

COCCOCCOCc1n(Cc2ccc3ccccc3n2)c2ccccc2[n+]1Cc1ccc2ccccc2n1
active: RPMI-8226 leukemia 1.07% | OVCAR-3 ovarian 7.54% | T-47D breast -4.32% | BT-549 breast 9.81% | MCF7 breast 9.35%
inactive: OVCAR-8 ovarian 19.9% | OVCAR-5 ovarian 40.6% | OVCAR-4 ovarian 15.4% | SK-OV-3 ovarian 21.3% | IGROV1 ovarian 20.2% | HS 578T breast 47.1% | NCI/ADR-RES ovarian 102% | MDA-MB-435 melanoma 11% | SW-620 colon 36.2% | HCT-116 colon 18.9% | HCC-2998 colon 23.2% | KM12 colon 12%

CCOC(=O)NCCc1nc2c([nH]1)c(=O)n(C)c(=O)n2C
inactive: RPMI-8226 leukemia 106% | OVCAR-8 ovarian 107% | OVCAR-5 ovarian 90.3% | OVCAR-4 ovarian 107% | SK-OV-3 ovarian 122% | IGROV1 ovarian 97.1% | OVCAR-3 ovarian 113% | HS 578T breast 104% | NCI/ADR-RES ovarian 99.8% | T-47D breast 102% | BT-549 breast 97.6% | MDA-MB-435 melanoma 101% | SW-620 colon 103% | MCF7 breast 95.4% | HCT-116 colon 92.7% | HCC-2998 colon 99.7% | KM12 colon 101%

COc1cc2c(cc1OCCCOc1cc3c(cc1OC)C(=O)N1CC(F)(F)C[C@H]1C=N3)N=C[C@@H]1CC(F)(F)CN1C2=O
inactive: OVCAR-8 ovarian 17.8% | OVCAR-5 ovarian 14.2% | OVCAR-4 ovarian 35.2% | SK-OV-3 ovarian 46.2% | OVCAR-3 ovarian 22.8% | NCI/ADR-RES ovarian 76.9% | T-47D breast 27.7% | MCF7 breast 13.8%
active: RPMI-8226 leukemia -30.7% | IGROV1 ovarian 0.757% | HS 578T breast -8.37% | BT-549 breast -38.5% | MDA-MB-435 melanoma -11.8% | SW-620 colon 1.84% | HCT-116 colon 4.77% | HCC-2998 colon -7.61% | KM12 colon -18.5%

COc1cc(C(=O)Nc2cc(O)c(C/C=C(\C)CCC=C(C)C)c(O)c2)cc2c1O[C@]1(C)CC[C@@H](O)C(C)(C)[C@H]1C2
inactive: OVCAR-8 ovarian 29.9% | OVCAR-5 ovarian 48.5% | OVCAR-4 ovarian 32.8% | SK-OV-3 ovarian 17.9% | IGROV1 ovarian 33.7% | NCI/ADR-RES ovarian 57.7% | BT-549 breast 18.4% | MDA-MB-435 melanoma 17.1% | MCF7 breast 10.2% | HCT-116 colon 13.2% | HCC-2998 colon 23.2% | KM12 colon 13.3%
active: RPMI-8226 leukemia -23.6% | OVCAR-3 ovarian 5.54% | HS 578T breast -1.79% | T-47D breast 9.68% | SW-620 colon 4.02%

Cc1cnc(SCc2ccc(Cl)cc2Cl)nc1Nc1ccc(Cl)c(Cl)c1
inactive: RPMI-8226 leukemia 86.7% | OVCAR-8 ovarian 91.9% | OVCAR-5 ovarian 103% | OVCAR-4 ovarian 93.9% | SK-OV-3 ovarian 97.9% | IGROV1 ovarian 82.8% | OVCAR-3 ovarian 99.6% | HS 578T breast 90.8% | NCI/ADR-RES ovarian 95.9% | T-47D breast 68% | BT-549 breast 101% | MDA-MB-435 melanoma 104% | SW-620 colon 102% | MCF7 breast 85.4% | HCT-116 colon 77.3% | HCC-2998 colon 103% | KM12 colon 89.4%

O=CN1N=C(c2ccc3c(c2)OCO3)CC1c1cccc(Nc2ccnc3cc(C(F)(F)F)ccc23)c1 (centres undefined)
inactive: RPMI-8226 leukemia 40.2% | OVCAR-8 ovarian 83.8% | OVCAR-5 ovarian 97.7% | OVCAR-4 ovarian 69.6% | SK-OV-3 ovarian 77.4% | IGROV1 ovarian 91.8% | OVCAR-3 ovarian 67.4% | HS 578T breast 96.1% | NCI/ADR-RES ovarian 76.8% | T-47D breast 45.8% | BT-549 breast 75% | MDA-MB-435 melanoma 40.6% | SW-620 colon 95.1% | MCF7 breast 68.2% | HCT-116 colon 74.5% | HCC-2998 colon 93.6% | KM12 colon 66.6%

OCCNc1nc(NCCO)nc(Nc2ccc(C3=NN(c4ccc(Cl)cc4)C(c4ccc(Cl)cc4)C3)cc2)n1 (centres undefined)
inactive: RPMI-8226 leukemia 27.7% | OVCAR-8 ovarian 65.3% | OVCAR-5 ovarian 110% | OVCAR-4 ovarian 65.6% | SK-OV-3 ovarian 84.1% | IGROV1 ovarian 78.9% | OVCAR-3 ovarian 40.7% | HS 578T breast 62% | NCI/ADR-RES ovarian 73.8% | T-47D breast 55.8% | BT-549 breast 77.1% | MDA-MB-435 melanoma 58.1% | SW-620 colon 71.1% | MCF7 breast 20.4% | HCT-116 colon 48.6% | HCC-2998 colon 56.8% | KM12 colon 49.8%

C=C1C(=O)O[C@H]2[C@H]1CC/C(COC(=O)CCCCCCCC(=O)OC/C1=C/CC[C@@]3(C)O[C@H]3[C@H]3OC(=O)C(=C)[C@@H]3CC1)=C\CC[C@@]1(C)O[C@@H]21
inactive: OVCAR-5 ovarian 44.4% | OVCAR-4 ovarian 26.7% | SK-OV-3 ovarian 101% | NCI/ADR-RES ovarian 28.6% | BT-549 breast 25.2% | MDA-MB-435 melanoma 29.9% | HCC-2998 colon 78.6% | KM12 colon 46.7%
active: RPMI-8226 leukemia 3.72% | OVCAR-8 ovarian 1.92% | IGROV1 ovarian -13.3% | OVCAR-3 ovarian 2.34% | HS 578T breast 9.65% | T-47D breast -30.2% | SW-620 colon 7.61% | MCF7 breast 5.35% | HCT-116 colon -43.6%

CN1CCN(C(=O)[C@@]2(C)CC[C@]3(C)CC[C@]4(C)C(=CC[C@@H]5[C@@]6(C)CC[C@H](OC(=O)c7cccnc7)C(C)(C)[C@@H]6CC[C@]54C)[C@@H]3C2)CC1
active: RPMI-8226 leukemia 6.97% | SW-620 colon -35.5%
inactive: OVCAR-8 ovarian 60.2% | OVCAR-5 ovarian 78.7% | OVCAR-4 ovarian 35.2% | SK-OV-3 ovarian 79.3% | IGROV1 ovarian 88.2% | OVCAR-3 ovarian 80.9% | HS 578T breast 76.8% | NCI/ADR-RES ovarian 77.6% | T-47D breast 57.6% | BT-549 breast 73.8% | MDA-MB-435 melanoma 45.4% | MCF7 breast 19.1% | HCT-116 colon 51.7% | HCC-2998 colon 97.3% | KM12 colon 53.2%

CCCCc1n(Cc2ccc3ccccc3c2)c2ccccc2[n+]1Cc1ccc2ccccc2c1
active: RPMI-8226 leukemia -37.9% | OVCAR-8 ovarian -76.7% | OVCAR-5 ovarian -94.1% | OVCAR-4 ovarian -90.7% | SK-OV-3 ovarian -65.5% | IGROV1 ovarian -80.1% | OVCAR-3 ovarian -87.8% | HS 578T breast -61.5% | T-47D breast -62.1% | BT-549 breast -74% | MDA-MB-435 melanoma -93.6% | SW-620 colon -79.8% | MCF7 breast -85.6% | HCT-116 colon -83.2% | HCC-2998 colon -80.6% | KM12 colon -82.9%
inactive: NCI/ADR-RES ovarian 63.2%

CNC(=O)c1cc(Oc2ccc3c(c2)sc2nc(-c4ccc(NC(C)=O)cc4)cn23)ccn1
inactive: RPMI-8226 leukemia 60.3% | OVCAR-8 ovarian 73% | OVCAR-5 ovarian 90% | OVCAR-4 ovarian 83.5% | SK-OV-3 ovarian 34% | IGROV1 ovarian 69.2% | OVCAR-3 ovarian 75% | HS 578T breast 43.4% | NCI/ADR-RES ovarian 52.1% | T-47D breast 16.9% | BT-549 breast 38.3% | SW-620 colon 57.2% | MCF7 breast 55% | HCT-116 colon 48.9% | HCC-2998 colon 78.1% | KM12 colon 43.3%
active: MDA-MB-435 melanoma 3.75%

O=C(/C(=C\c1c(-c2ccccc2)[nH]c2ccccc12)S(=O)(=O)c1ccccc1)c1ccccc1
active: RPMI-8226 leukemia -34.2%
inactive: OVCAR-8 ovarian 66.2% | OVCAR-5 ovarian 83.1% | OVCAR-4 ovarian 42.8% | SK-OV-3 ovarian 23.1% | IGROV1 ovarian 78.7% | OVCAR-3 ovarian 56.3% | HS 578T breast 72.1% | NCI/ADR-RES ovarian 43.4% | T-47D breast 22.2% | BT-549 breast 47.7% | MDA-MB-435 melanoma 17.2% | SW-620 colon 53% | MCF7 breast 40.7% | HCT-116 colon 33% | HCC-2998 colon 73.1% | KM12 colon 27%

CCSc1nc(Cl)c(C#N)c(-c2ccc(F)cc2)n1
inactive: RPMI-8226 leukemia 88.3% | OVCAR-8 ovarian 90.2% | OVCAR-5 ovarian 97.7% | OVCAR-4 ovarian 97.8% | SK-OV-3 ovarian 99.7% | IGROV1 ovarian 98.9% | OVCAR-3 ovarian 98% | HS 578T breast 91.6% | NCI/ADR-RES ovarian 102% | T-47D breast 90% | BT-549 breast 103% | MDA-MB-435 melanoma 91.8% | SW-620 colon 93.3% | MCF7 breast 85.1% | HCT-116 colon 91.8% | HCC-2998 colon 102% | KM12 colon 97.9%
